# Assays:
# Format in all cases: functional
# [1] = biological target: Solute carrier family 2, facilitated glucose transporter member 1 (Homo sapiens) (UniProt P11166); experiment: ST_JUDE_LEISH: Cytotoxicity at 2uM final concentration against transgenic Leishmania Mexicana promastigotes LmGLUT1 that are glucose transport deficient and complemented with the human glucose transporter GLUT1. Activity is measured by DNA content using SYBR green in vitro
# [2] = biological target: Hexose transporter 1 (Plasmodium falciparum) (UniProt O97467); experiment: ST_JUDE_LEISH: Cytotoxicity at 2uM final concentration against transgenic Leishmania Mexicana promastigotes LmPfHT that are glucose transport deficient and complemented with the Plasmodium falciparum hexose transporter. Activity is measured by DNA content using SYBR green in vitro
# [3] = biological target: Glucose transporter (Leishmania mexicana) (UniProt O61059); experiment: ST_JUDE_LEISH: Cytotoxicity at 2uM final concentration against transgenic Leishmania Mexicana promastigotes LmGT2 that are glucose transport deficient and complemented with the L. Mexicana glucose transporter 2. Activity is measured by DNA content using SYBR green in vitro
# Sequence of Solute carrier family 2, facilitated glucose transporter member 1 (Homo sapiens) (P11166 whole entry): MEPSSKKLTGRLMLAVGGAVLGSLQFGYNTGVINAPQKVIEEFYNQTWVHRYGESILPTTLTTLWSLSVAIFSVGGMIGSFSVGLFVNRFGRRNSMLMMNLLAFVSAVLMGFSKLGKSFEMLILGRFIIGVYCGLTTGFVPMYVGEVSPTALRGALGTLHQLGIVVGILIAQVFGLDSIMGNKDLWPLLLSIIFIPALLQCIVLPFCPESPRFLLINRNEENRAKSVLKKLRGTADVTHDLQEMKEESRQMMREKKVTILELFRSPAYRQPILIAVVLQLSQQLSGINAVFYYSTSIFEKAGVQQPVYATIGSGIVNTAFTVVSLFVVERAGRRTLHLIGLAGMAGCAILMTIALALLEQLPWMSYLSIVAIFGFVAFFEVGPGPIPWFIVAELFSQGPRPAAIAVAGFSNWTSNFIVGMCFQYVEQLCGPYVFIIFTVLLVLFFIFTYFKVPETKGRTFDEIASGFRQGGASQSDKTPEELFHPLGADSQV
SMILES,inhibition [1] [%],inhibition [2] [%],inhibition [3] [%]
Cc1ccccc1Nc1nc(NCc2ccccc2)nc2ccccc12,14.9,10.9,5.77
O=c1cc(NCCCNC2CCOc3c(Cl)cc(Cl)cc32)[nH]c2ccccc12 (configuration not stated),1.09,2.42,1.28
COc1cc(C)nc2ccc(NC(=O)COCC(=O)Nc3ccc4nc(C)cc(OC)c4c3)cc12,4.3,3.83,3.64
CC(C)N1CCN(CCCCNc2c3ccccc3nc3ccccc23)CC1,33,41,22.3
CC(NCCc1cccc(Cl)c1)C(O)c1ccc(OCCCCCCOc2ccc(C(O)C(C)NCCc3cccc(Cl)c3)cc2)cc1 (configuration not stated),38.2,69.9,24.4
CCN1CCCC1CNC(=O)c1cc2c(-c3ccc(Cl)cc3)nn(C)c2s1 (configuration not stated),2.89,5.39,2.6
CCOc1ccccc1CCNC(C)Cc1ccc(C(=O)Nc2ccc(CC(C)NCCc3cccc(Cl)c3)cc2)cc1 (configuration not stated),28,34.1,3.04
O=C(/C=C/c1cccc(C(F)(F)F)c1)NCCCCCN1CCN(C(=O)Nc2ccc(Cl)c(Cl)c2)CC1,2.21,2.33,1.97
CCN(CC)CCCC(C)Nc1ccnc2cc(Cl)ccc12 (configuration not stated),1.44,1.5,1.51

# Reference: ChEMBL document CHEMBL3433997, “St. Jude Leishmania screening dataset” (2016)
